The panel holds about 83,000 compounds, 20% with a hit somewhere; the sample as a whole holds those more often.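 Cell lines were cultured in 96-well plates, exposed to a single compound concentration, and assessed for percent growth 48 hours later.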 Activity calls are given as the source filed them. Rule for the calls: active = growth percent below 10; inactive = the rest.

The assay concerns SNB-19 CNS. The experiment in a line: NCI-60 one-dose screen, 48 h (100 = growth as untreated, 0 = no growth, -100 = all killed). The following applies: 10 µM unless noted.
As for `O=C1/C(=C\c2ccc(Br)o2)SC(=S)N1CCc1ccc(O)cc1`, the growth is 88.1% (inactive).
As to `N#CC1=C(N)Oc2ccc3ccccc3c2C1c1ccccc1` (centres undefined), the growth was 29.5% (inactive).
Regarding `N#CC1=C(N)Oc2ccc3ccccc3c2C1c1ccccc1Cl` (centres undefined), the growth was 33.9% (inactive).
Regarding `CCSc1sc(-c2ccc(C)cc2)nc1[P+](c1ccccc1)(c1ccccc1)c1ccccc1`, the growth was 8.14% (active).
Take `Fc1ccc2nc(-c3cc(-c4ccc5c(c4)OCO5)n[nH]3)[nH]c2c1`: the growth was 72.1% (inactive).
In the case of `CC(=O)c1c(C)[nH]c(-c2nc3ccc(N4CCN(C)CC4)cc3[nH]2)c1-c1ccc2c(c1)OCCO2`, the growth is 51.3% (inactive).
As to `COc1cc2nc(Cl)nc(Nc3cccc(C(=O)/C=C/c4ccc(Br)cc4)c3)c2cc1OC`, the growth is 86.1% (inactive).
For `COc1c(N)c2c(c([N+](=O)[O-])c1OC)C(=O)OC2`, the growth is 102% (inactive).
Take `N#C/C(=C\c1ccc(-c2cccc(C(F)(F)F)c2)o1)c1nc(-c2ccco2)cs1`: the growth is 93.8% (inactive).
As for `C=C(C)[C@@H]1CC[C@]2(CN)CC[C@]3(C)[C@H](CC[C@@H]4[C@@](C)(CCCN)[C@H](C(=C)C)CC[C@]43C)[C@@H]12`, the growth is 89.5% (inactive).
`Nc1ccccc1NC(=O)c1ccc(CN2CCC/C(=C\c3ccccn3)C2=O)cc1`: the growth was 38.1% (inactive).
Regarding `O=c1c2sc3ncc(Br)cc3c2ncn1-c1cccc(Cl)c1`, the growth was 89.5% (inactive).
Take `CCN1CCN(C(=O)[C@]23CCC(C)(C)C[C@@H]2C2=CC[C@@H]4[C@@]5(C)C/C(=C/c6ccncc6)C(=O)C(C)(C)[C@@H]5CC[C@@]4(C)[C@]2(C)CC3)CC1`: the growth was -16.1% (active).
As for `Cc1ccc(-c2nc([P+](c3ccccc3)(c3ccccc3)c3ccccc3)c(N3CCOCC3)o2)cc1`, the growth is 11.5% (inactive).
For the compound `CCCCn1c(-c2ccc(O)cc2)cn2c3c(=O)[nH]c(=O)n(C)c3nc12`, the growth is 82.5% (inactive).
For the compound `CN(C)CCCC1(c2ccc(F)cc2)OCc2cc(-c3ccc(C(F)(F)F)nc3)ccc21` (centres undefined), the growth is 76.7% (inactive).
The result for `Nc1c2c(nc3ccc(Cl)cc13)CC(c1ccc(O)cc1)CC2=O` (centres undefined) reads 45.8% (inactive); that for `N#Cc1c(-c2ccco2)nc2c(c(-c3ccccc3)nn2-c2ccccc2)c1-c1ccc(O)cc1`, 95.9% (inactive); that for `COc1ccc(OC)c(-c2c(C#N)c(-c3ccco3)nc3c2c(-c2ccccc2)nn3-c2ccccc2)c1`, 93.3% (inactive).
As for `N#CC1=C(N)Oc2c(c(N)nn2-c2ccccc2)C1c1ccc(Cl)cc1` (centres undefined), the growth was 94.7% (inactive).
In the case of `O=C(O)c1cccc2c1Cc1cc([N+](=O)[O-])ccc1-2`, the growth is 108% (inactive).
Take `CCN1CCN(C(=O)[C@]23CCC(C)(C)C[C@H]2C2=CC[C@@H]4[C@@]5(C)CC/C(=N/O)C(C)(C)[C@@H]5CC[C@@]4(C)[C@]2(C)CC3)CC1`: the growth was 70.4% (inactive).
As for `Cc1ccc(NC2CC(=O)N(c3c(C)cc(C)cc3C)C2=O)c(C)c1` (centres undefined), the growth was 92.6% (inactive).
With `NCCNc1nc(-c2ccccc2)nc2nc(-c3ccccc3)oc12`, the growth is 89.8% (inactive).
Consider `CCCCCC1CCCCN1C(=O)OCC` (centres undefined), for which the growth was 105% (inactive).
Turning to `COc1ccc(-c2cc(/C=C/C(=O)c3ccc(N)cc3)[nH]n2)cc1`, the growth is 27.6% (inactive).
Take `COc1ccc2nc(-c3cc(-c4cc(OC)c(OC)c(OC)c4)n[nH]3)[nH]c2c1`: the growth is 50.1% (inactive).
On to `COc1ccc(/C=C(\C#N)c2cc3ccccc3n2S(C)(=O)=O)cc1`, for which the growth was 82.3% (inactive).
As for `CC1c2ccccc2N(S(=O)(=O)c2ccccc2)C1C` (centres undefined), the figure is 91.5% (inactive).
As for `CC1(C)CC[C@]2(C(=O)NCCNCCN)CC[C@]3(C)C(=CC[C@@H]4[C@@]5(C)CCC(=O)C(C)(C)[C@@H]5CC[C@]43C)[C@@H]2C1`, the growth is 56.1% (inactive).
For the compound `C=C(C)[C@@H]1CC[C@]2(C)[C@H](CC[C@@H]3[C@H]4[C@H]5OC[C@@]4(CCC5(C)C)CC[C@]32C)[C@@]1(C)CCCN`, the growth was 94.2% (inactive).
Take `COc1cc2nc(Cl)nc(Nc3cccc(C(=O)/C=C/c4ccc(F)cc4)c3)c2cc1OC`: the growth was 50.1% (inactive).
Regarding `CC[C@H](CC[C@@H](C)[C@H]1CC[C@H]2[C@@H]3/C(=C/c4cccnc4)C(=O)C4=CC(=O)CC[C@]4(C)[C@H]3CC[C@]12C)C(C)C`, the growth is 88.6% (inactive).
In the case of `COc1ccc(CCN2C(=O)C(C)(C)SC2=S)cc1OC`, the growth was 96.4% (inactive).
Regarding `C=C(C)[C@@H]1CC[C@]2(C(=O)N3CCN(C)CC3)CC[C@]3(C)[C@H](CC[C@@H]4[C@@]5(C)C/C(=C/c6ccc(C(F)(F)F)cc6)C(=O)C(C)(C)[C@@H]5CC[C@]43C)[C@@H]12`, the growth is 97.3% (inactive).
For `Cc1nc([P+](c2ccccc2)(c2ccccc2)c2ccccc2)c(Sc2sc(-c3ccccc3)nc2[P+](c2ccccc2)(c2ccccc2)c2ccccc2)o1`, the growth is 16.2% (inactive).
In the case of `O=C1NC(=Nc2ccc(S(=O)(=O)Nc3nccs3)cc2)S/C1=C\c1coc2ccccc2c1=O`, the growth was 98.5% (inactive).
`Cc1ccc(Sc2sc(-c3ccccc3)nc2[P+](c2ccccc2)(c2ccccc2)c2ccccc2)cc1`: the growth was 10.4% (inactive).
The result for `Clc1ccccc1-c1nc(Nc2nc3ccccc3s2)nc(C(Cl)(Cl)Cl)n1` reads 43.5% (inactive).

For the origin of these results see PubChem BioAssay (NCI).
